This is part of a sample that, as a whole, favours compounds with a hit. Of some 79,000 tested, about 15% had one in any assay. Values without a mark were called inactive. Active and inactive are the calls of the source. Rule as the data show it: active = growth inhibition above about 70%; inactive = the rest.

The nature of one experiment: NCI Yeast Anticancer Drug Screen. Data for the mlh1 rad18 strain (AID 175). The note with it: S. cerevisiae mlh1 rad18 strain growth inhibition; at 5.0 µM (retest, dose inferred, filed as 0.5); active compounds read high. On the procedure:
Growth inhibition of yeast strains with defined genetic alterations is measured as a screen for potential anti-cancer activity. Selected strains with alterations in DNA damage repair or cell cycle control were exposed to compounds and growth inhibition was measured relative to vehicle treated controls. The strain used in this assay is mlh1 rad18
In the case of `CCOC(=O)C(c1ccsc1)P(=O)(OCC)OCC` (configuration not stated), the growth inhibition is 4%.

As for `C/C=C1/C(=O)O[C@]23C=C[C@@H]4C(C(=O)OC)=CO[C@H](O[C@@H]12)[C@@H]43`, the growth inhibition was 88% (active). `CCC[CH2][Sn]1([CH2]CCC)[O]CC(COc2c(Cl)cc(Cl)cc2Cl)[O]1` (configuration not stated): the growth inhibition is 91% (active). With `CC(C)CCC1(CCSC(=O)S)C(=O)NC(=O)NC1=O`, the growth inhibition is -8%. On the same count and under the same terms, the value for `O=[N+]([O-])/C=C/c1ccccc1Cl` was 99% (active); that for `S=C1NCCN1` was 2%.

With `CN1CCN(c2ccc3nc(-c4ccc5nc(-c6ccc(N(C)CCCl)cc6)[nH]c5c4)[nH]c3c2)CC1`, the growth inhibition was -16%.

For the compound `O=C(Cc1c2ccccc2cc2c1ccc1ccccc12)N(CCCl)CCCl`, the growth inhibition is 42%. Still for that read-out and setting: the value for `C[N+](C)(C)CC1CCCC(C[N+](C)(C)C)C1O` (configuration not stated) was 0%; that for `Cc1cc(C)c(C[N+](C)(C)C)c(C)c1C` was 88% (active).

The same experiment, now with this note: S. cerevisiae mlh1 rad18 strain growth inhibition; at 50.0 µM (retest, dose inferred, filed as 5.0); active compounds read high.
For the compound `CCOC(=O)C(c1ccsc1)P(=O)(OCC)OCC` (configuration not stated), the growth inhibition was 84% (active). With `C/C=C1/C(=O)O[C@]23C=C[C@@H]4C(C(=O)OC)=CO[C@H](O[C@@H]12)[C@@H]43`, the growth inhibition is 98% (active).

For `CCC[CH2][Sn]1([CH2]CCC)[O]CC(COc2c(Cl)cc(Cl)cc2Cl)[O]1` (configuration not stated), the growth inhibition is 91% (active). As for `CC(C)CCC1(CCSC(=O)S)C(=O)NC(=O)NC1=O`, the growth inhibition was 70% (active). With `O=[N+]([O-])/C=C/c1ccccc1Cl`, the growth inhibition was 99% (active). For `S=C1NCCN1`, the growth inhibition is 51%. Same read-out and setting: to `CN1CCN(c2ccc3nc(-c4ccc5nc(-c6ccc(N(C)CCCl)cc6)[nH]c5c4)[nH]c3c2)CC1` belongs 99% (active). Still for that read-out and setting: to `O=C(Cc1c2ccccc2cc2c1ccc1ccccc12)N(CCCl)CCCl` belongs 96% (active); to `C[N+](C)(C)CC1CCCC(C[N+](C)(C)C)C1O` (configuration not stated), 80% (active); to `Cc1cc(C)c(C[N+](C)(C)C)c(C)c1C`, 96% (active).

Still in this experiment, the particulars now being: S. cerevisiae mlh1 rad18 strain growth inhibition; at 50.0 µM; active compounds read high.
For `CC[As](CC)SC(CC[C@@H](C)C1CC[C@@]2(C)C3=C(CC[C@]12C)[C@@]1(C)CC[C@H](O)C(C)(C)[C@@H]1CC3)C(C)C` (some centres not stated), the growth inhibition was -25.6%. Same read-out and setting: the value for `N.N.N.O=N[O-].O=N[O-].O=N[O-].[Co+3]` was -10.4%; that for `CCOC(=O)C(c1ccsc1)P(=O)(OCC)OCC` (configuration not stated) was 60.9%. Still for that read-out and setting: the value for `C/C=C1/C(=O)O[C@]23C=C[C@@H]4C(C(=O)OC)=CO[C@H](O[C@@H]12)[C@@H]43` was 66%. Same read-out and setting: to `CCC[CH2][Sn]1([CH2]CCC)[O]CC(COc2c(Cl)cc(Cl)cc2Cl)[O]1` (configuration not stated) belongs 89.8% (active); to `O=C1[C@@H]2[C@H](C(=O)N1c1ccccc1)[C@H]1CC[C@H]2N1C(=O)c1ccccc1`, 6.5%; to `S=C(SSC(=S)N(Cc1ccccc1)Cc1ccccc1)N(Cc1ccccc1)Cc1ccccc1`, 12%. Take `CCOC(=O)/C(=C\c1ccc(C(F)(F)F)cc1)[Se]c1ccccc1`: the growth inhibition is -0.3%.

For `CC(C)CCC1(CCSC(=O)S)C(=O)NC(=O)NC1=O`, the growth inhibition is 30.8%. For the compound `CCCCP(=O)(CCCC)CCCC.CCCCP(=O)(CCCC)CCCC.CCCCP(=O)(CCCC)CCCC.CCCCP(=O)(CCCC)CCCC.[Ce+3].[O-][Cl+3]([O-])([O-])O`, the growth inhibition is 42.4%. On the same count and under the same terms, the value for `Nc1nc(N)n2c(N)nnc2n1` was 13.7%; that for `N.N.N.N.N#N.N#N.[Cl-].[Os+6]` was -39%.

Turning to `CCC[CH2][Sn]1([CH2]CCC)[O]C(=O)c2ccc(N)cc2[O]1`, the growth inhibition was 89.8% (active). `O=[N+]([O-])/C=C/c1ccccc1Cl`: the growth inhibition is 91.2% (active). Still for that read-out and setting: the value for `S=C1NCCN1` was 4.95%.

Turning to `CN1CCN(c2ccc3nc(-c4ccc5nc(-c6ccc(N(C)CCCl)cc6)[nH]c5c4)[nH]c3c2)CC1`, the growth inhibition is 98.4% (active). The same measure, in the same setting: the value for `O=C1C(C(Nc2ccccc2)c2ccccc2)=C([O-])c2ccccc21.O=C1C(C(Nc2ccccc2)c2ccccc2)=C([O-])c2ccccc21.[Cu+2]` (configuration not stated) was -0.65%; that for `O=C(Cc1c2ccccc2cc2c1ccc1ccccc12)N(CCCl)CCCl` was 99% (active). On the same count and under the same terms, to `C[N+](C)(C)CC1CCCC(C[N+](C)(C)C)C1O` (configuration not stated) belongs 95.2% (active); to `COc1cccc2c1C(=O)c1c(O)c3c(c(O)c1C2=O)CC(O)(C(=O)CO)CC3OC1CC(N2CCOCC2C#N)C(O)C(C)O1` (configuration not stated), 89.8% (active); to `CC(=O)O[C@H]1CCC2[C@@H]3CCC4c5nonc5CC[C@]4(C)C3CC[C@@]21C` (some centres not stated), 17.9%. As to `Cc1cc(C)c(C[N+](C)(C)C)c(C)c1C`, the growth inhibition was 98.9% (active).

Values taken from PubChem BioAssay (NCI).
